PAD4 FP inh – blocks human protein arginine deiminase 4. Q9UM07. recombinant PAD4, RCA probe fluorescence polarization. inhibition, % at 6.36 µM. 0.41% of 330,000 active. AID 485272;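 active = percent inhibition above a cutoff equal to the mean of all tested compounds plus 3 SD, cut at about 15% in these data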
Target sequence (Q9UM07 whole entry, looked up): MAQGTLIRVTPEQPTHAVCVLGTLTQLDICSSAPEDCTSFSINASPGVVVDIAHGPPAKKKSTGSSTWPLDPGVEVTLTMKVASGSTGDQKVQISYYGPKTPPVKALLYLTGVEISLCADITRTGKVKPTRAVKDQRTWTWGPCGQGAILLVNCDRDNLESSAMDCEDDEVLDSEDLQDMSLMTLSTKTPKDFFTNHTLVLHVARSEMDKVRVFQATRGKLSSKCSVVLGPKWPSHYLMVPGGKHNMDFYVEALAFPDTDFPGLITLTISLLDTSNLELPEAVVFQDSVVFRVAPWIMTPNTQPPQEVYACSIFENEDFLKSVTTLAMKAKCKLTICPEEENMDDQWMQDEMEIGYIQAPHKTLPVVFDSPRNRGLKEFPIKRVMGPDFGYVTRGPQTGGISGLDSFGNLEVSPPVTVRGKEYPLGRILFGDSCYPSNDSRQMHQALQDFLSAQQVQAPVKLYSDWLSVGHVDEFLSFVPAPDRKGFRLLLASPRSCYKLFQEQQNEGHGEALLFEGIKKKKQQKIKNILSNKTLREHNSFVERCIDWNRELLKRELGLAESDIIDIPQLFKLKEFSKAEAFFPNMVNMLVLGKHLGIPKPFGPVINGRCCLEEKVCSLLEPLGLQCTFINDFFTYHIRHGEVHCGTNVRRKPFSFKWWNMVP
PME-1 primary – PME-1 (human) inhibition. Q9Y570. recombinant PME-1, FP-Rh probe fluorescence polarization. inhibition, % at 5.9 µM. 0.53% of 320,000 active;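 active = inhibition above the campaign mean of all compounds plus 3 SD, cut at about 26% in these data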;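 note: competitive labeling of PME-1 active site by serine hydrolase directed probe; inhibitors block probe labeling so polarization falls and inhibition rises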
GSTO1 counter – blocks human GSTO1 in RBBP9 counter-screen; P78417; recombinant GSTO1, activity-based probe fluorescence polarization; inhibition, % at 5.96 µM; 1.1% of 300,000 active;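 active = inhibition above the campaign mean inhibition plus 3 SD, cut at about 35% in these data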
Fam108B counter – Fam108B inhibition, counter-screen for RBBP9 inhibitors | recombinant Fam108B, FP-Rh probe fluorescence polarization | inhibition, % at 9.51 µM | 0.33% of 300,000 active | AID 1947;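 active = inhibition above the screen mean inhibition plus 3 SD, computed separately per campaign, cut at about 18% in these data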;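 note: inhibitors lower polarization as less probe binds the enzyme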
pPAFAH FP inh – pPAFAH (human) enzyme inhibition | Q13093 | recombinant pPAFAH, FP-rhodamine probe fluorescence polarization | inhibition, % at 3.39 µM | 1.5% of 330,000 active;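 active = inhibition above the mean inhibition across the screen plus 3 SD, cut at about 25% in these data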;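 note: inhibitors block binding of the rhodamine activity-based probe so polarization drops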
Fam108b confirm – confirmation of mouse Fam108b serine hydrolase inhibitors. shares compounds with Fam108B counter. recombinant Fam108b, FP-Rh probe fluorescence polarization. inhibition, % at 9.51 µM. 44% of 930 active. AID 1978;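 active = inhibition above a limit from the primary screen, the mean over all compounds plus 3 SD, cut at about 19% in these data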;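 note: inhibitors free the probe so polarization falls as inhibition rises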
Fam108b inh – inhibits mouse Fam108b in gel-based ABPP. shares compounds with Fam108B counter. recombinant Fam108b, fluorophosphonate probe. inhibition, % at 20 µM. 44% of 260 active. AID 588649; in the data active = inhibition above about 40%
GSTO1 confirm – confirmation of human GSTO1 inhibitors. shares compounds with GSTO1 counter. recombinant GSTO1, probe fluorescence polarization. inhibition, % at 5.96 µM. 54% of 2,400 active. AID 2176;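 active = inhibition above the primary screen's cutoff, its mean inhibition plus 3 SD, cut at about 35% in these data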;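 note: loss of polarization as inhibitors block binding of rhodamine sulfonate ester activity probe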
pPAFAH FP conf – pPAFAH (human) inhibition, confirmed | 72% of 2,300 active | shares compounds with pPAFAH FP inh | inhibition, % at 3.39 µM | recombinant pPAFAH, FP-Rh probe fluorescence polarization;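 active = mean inhibition of the triplicate above the hit cutoff set for the earlier primary screen, cut at about 25% in these data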
A number is an active result; 0 = inactive; - = not tested or not shown. Shown are actives, neighbours in structure and some others; about 2.3% of the full set was active somewhere.

SMILES | PAD4 FP inh | PME-1 primary | GSTO1 counter | Fam108B counter | pPAFAH FP inh | Fam108b confirm | pPAFAH FP conf | others
COc1ccccc1NC(=O)C(=O)N/N=C(\C)CC(=O)Nc1ccccc1C(F)(F)F | 0 | 0 | 0 | 0 | 0 | - | -
COC1=CC(=O)C(O)=C(CCCCCCCC=CCCCCCCCC2=C(O)C(=O)C=C(OC)C2=O)C1=O | - | - | - | - | - | - | - | Fam108b inh=0
O=C(O)CC(C(=O)O)N1C(=O)/C(=C/c2ccc(-c3nc4ccccc4s3)o2)SC1=S (stereo unspecified) | 0 | 0 | 0 | 32.4 | 65.1 | 0 | 42.1
OCc1ccccc1CNCc1ccccc1 | 0 | 0 | 0 | 0 | 0 | - | -
CCN=c1scc(C)n1/N=C/c1cc(Br)c(O)c(Br)c1 | 0 | 0 | 46 | 21 | 41 | 0 | 25 | GSTO1 confirm=0
CN(/N=C/c1ccc(O)cc1O)c1nc(-c2ccccc2)cc(-c2ccccc2)n1 | 0 | 0 | 0 | 32.7 | 36.6 | 19.1 | 0
COc1ccc(N=Nc2nc3cc(Br)c(Br)cc3n2C)c(OC)c1 | 0 | 61.3 | 40.2 | 31.3 | 0 | 0 | - | GSTO1 confirm=0
COc1ccc(NC(=O)c2cc3c(-c4ccc(OC)c(OC)c4)nn(C)c3s2)cc1OC | 0 | 0 | 0 | 46.4 | 46.1 | 0 | 43.1
CC(O)CNCCCOc1ccc(Cl)cc1C(C)(C)C (stereo unspecified) | 0 | 0 | 0 | 0 | 0 | - | -
S=C(NCCOCCOCCNC(=S)Nc1ccccc1)Nc1ccccc1 | 0 | 0 | 0 | 0 | 0 | - | -
Cn1c2ccccc2c2cc(/C=N/NC(=O)c3cc(O)ccc3O)ccc21 | 0 | 50.3 | 82.2 | 45.6 | 57.4 | 40.4 | 28.0 | GSTO1 confirm=40.0
Cc1ccc(-n2c(O)c(/C=N/Nc3ccc(S(=O)(=O)N4CCOCC4)cc3[N+](=O)[O-])c3ccccc3c2=O)c(C)c1 | 0 | 34.4 | 38.1 | 32.2 | 0 | 45.5 | - | Fam108b inh=45.0;GSTO1 confirm=61.9
COc1ccc(-c2nonc2NC(=O)c2ccco2)cc1OC | 0 | 0 | 0 | 0 | 0 | - | -
CC(=NNC(=O)c1cccc(Cl)c1)C1C(=O)c2ccccc2C1=O | - | - | - | - | - | - | - | Fam108b inh=0
CCC(C)Sc1ccc([C@@H]2[C@H]3C(=O)N(CC)C(=O)[C@H]3[C@]3(C(=O)OC)CCCN23)cc1OC (stereo partly specified) | 0 | 0 | 0 | 0 | 0 | - | -
COc1cccc2c1NC(C(=O)O)C1CC=CC21 (stereo unspecified) | 0 | 0 | 61.3 | 53.4 | 57.0 | 0 | 0 | GSTO1 confirm=45.7
CCCCNC(=O)c1sc(=S)n2c1[nH]c(=O)c1ccccc12 | 0 | 0 | 0 | 26.8 | 34.9 | 32.4 | 63.1 | Fam108b inh=0
O=C1C(CSCc2ccccc2)NC(=S)N1c1ccccc1 (stereo unspecified) | 0 | 89.5 | 0 | 70.7 | 37.1 | 0 | 0
CCOC(=O)c1c(-c2ccc(OC)cc2)csc1/N=C/C1=C(O)CCCC1=O | 0 | 0 | 0 | 0 | 0 | - | -
O=C(Nc1csc([N+](=O)[O-])c1)Nc1ccccc1Cl | 0 | 0 | 0 | 0 | 0 | - | -
Cc1c(C(=O)OCc2ccc(F)cc2)sc2nc3n(c(=O)c12)CCC3 | 0 | 0 | 0 | 0 | 0 | - | -
O=C(O)CC(C(=O)O)N1C(=O)/C(=C/C=C/c2ccco2)SC1=S (stereo unspecified) | 0 | 0 | 36.7 | 34.1 | 67.6 | 0 | 0
COc1ccc(C(=O)N/C(=C\c2ccc3c(c2)OCO3)C(=O)N2CCOCC2)cc1 | 0 | 0 | 0 | 0 | 0 | - | -
N=C1/C(=C\c2ccc(-c3cccc(C(=O)O)c3)o2)C(=O)N=C2SC=C(c3ccccc3)N12 | 0 | 0 | 0 | 23.6 | 55.5 | 0 | 49.5
O=S(=O)(O)c1cc(O)c2c(O)c(N=Nc3cc(Cl)ccc3O)c(S(=O)(=O)O)cc2c1 | 0 | 0 | 62.1 | 23.6 | 33.2 | 0 | - | GSTO1 confirm=72.6
SMILES | PAD4 FP inh | PME-1 primary | GSTO1 counter | Fam108B counter | pPAFAH FP inh | Fam108b confirm | pPAFAH FP conf | others
CCOC(=O)CSc1nc2ccccc2n2c(C)nnc12 | 0 | 0 | 0 | 0 | 0 | - | -
CCC(=O)Nc1ccc(/C(C)=N/NC(=O)c2c(-c3ccccc3Cl)noc2C)cc1 | 0 | 0 | 0 | 0 | 0 | - | -
COc1cc(/C=N/Nc2nc3ccccc3s2)cc([N+](=O)[O-])c1O | 0 | 62.5 | 48.1 | 21.4 | 42.5 | 0 | 46.9 | GSTO1 confirm=50.2
Cc1ccc2nc(/C(C#N)=C/c3ccc(O)c(O)c3)[nH]c2c1 | 0 | 28.8 | 46.1 | 30.9 | 65.4 | 0 | 78.9 | GSTO1 confirm=50.7
Cc1cc(C)c(Nc2cc(S(=O)(=O)O)c(N)c3c2C(=O)c2ccccc2C3=O)c(C)c1 | 0 | 63.9 | 80.4 | 69.5 | 89.4 | 92.8 | 91.8 | GSTO1 confirm=88.2
COc1cc(C2Nc3cccc4cccc(c34)N2)cc(OC)c1OC(C)=O | 0 | 0 | 48.8 | 33.7 | 0 | 0 | - | GSTO1 confirm=0
CCOc1cc(/C=N/NC(N)=O)cc(Br)c1OCc1ccccc1F | 0 | 0 | 0 | 0 | 0 | - | -
CC(=O)Nc1ccc(S(=O)(=O)NC(C)C(=O)NCCc2ccc(F)cc2)cc1 (stereo unspecified) | 0 | 0 | 0 | 0 | 0 | - | -
Oc1c(Br)cc(/C=N/Nc2ccc(Cl)nn2)cc1Br | 0 | 0 | 0 | 25.7 | 52.0 | 0 | 58.2
COc1ccccc1NC(=O)c1cc2cc(Br)ccc2cc1O | 0 | 0 | 0 | 38.1 | 41.9 | 0 | 45.1
O=C(O)CCCN1C(=O)/C(=C/C=C/c2ccco2)SC1=S | 0 | 0 | 41.9 | 50.0 | 61.3 | 0 | 0 | GSTO1 confirm=37.0
CNC(=O)c1ccsc1NC(=O)CS(=O)(=O)c1ccc(Cl)cc1 | 0 | 0 | 0 | 0 | 0 | - | -
O=C(NN1C(=O)/C(=C/C=C/c2ccco2)SC1=S)c1ccccc1O | 0 | 0 | 0 | 44.4 | 77.8 | 24.9 | 67.3
COc1ccc2nc(-c3ccco3)c(-c3ccco3)nc2c1 | 0 | 0 | 71.9 | 21.4 | 46.8 | 53.7 | - | Fam108b inh=0;GSTO1 confirm=41.0
CCC(Sc1nc(C)cc(=O)[nH]1)C(=O)Nc1nc(-c2ccccc2)cs1 (stereo unspecified) | 0 | 0 | 0 | 0 | 0 | - | -
O=C(Nc1ccc(-c2csc(Nc3ccc(Cl)cc3)n2)cc1)c1cccc(C(F)(F)F)c1 | 0 | 26.4 | 0 | 49.7 | 44.4 | 67.7 | 0 | Fam108b inh=95.0
CCc1sc(C(=O)Nc2ccc3c(c2)OCCO3)cc1Br | 0 | 0 | 0 | 0 | 0 | - | -
CC1=Nc2nc(N3CCCCC3)c(C#N)c3c4c(nc(c23)N1)N(c1ccc(C(C)C)cc1)C(=O)C4 | 0 | 0 | 0 | 26.8 | 63.3 | 0 | 29.4
O=C(N/N=C/c1ccc[nH]1)c1cccc(Br)c1 | 0 | 0 | 0 | 0 | 0 | - | -
Cc1ccc(SC2=C(Sc3ccc(C)cc3)C(=O)c3ccccc3C2=O)cc1 | 0 | 0 | 71.3 | 22.1 | 0 | 0 | - | GSTO1 confirm=0
Cc1ccc(CNC(=O)CNC(=O)c2ccc(Br)o2)cc1 | 0 | 0 | 0 | 0 | 0 | - | -
O=C1C(NS(=O)(=O)c2ccccc2)=C(N2CCN(c3ccc(F)cc3)CC2)C(=O)c2ccccc21 | 0 | 0 | 0 | 0 | 0 | - | -
Cc1ccc(S(=O)(=O)N(C)CC(=O)N/N=C/c2ccc(C)o2)cc1 | 0 | 0 | 0 | 0 | 0 | - | -
